Measured values: the supplement of paper PMC10849652
Of roughly 7,900 targets only a part is listed; those with a hit were picked by preference. About 0.6% of all pairs of compound and target were hits.

Columns and labels:
Test in all cases: log2 fold change, soluble protein after heating vs DMSO (PISA); higher = thermal stabilisation; K562 cells, 10 uM, 30 min; active = over 0.2 and 3.5 SD of the protein, either way, in both replicates (recomputed)
IRAK-1-4 Inhibitor I = compound: C1COCCN1CCN2C3=CC=CC=C3N=C2NC(=O)C4=CC(=CC=C4)[N+](=O)[O-] [IRAK-1-4 Inhibitor I]
Outline: (§1)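 K562 cells at 2×10^6 cells/mL were given 10 μM compound for 30 min. Aliquots then went through 3 min of heating across 48°C-58°C, were pooled, and were extracted in PBS with 0.5% NP-40 at 4°C, and the supernatant after 21,000xg for 90 min was quantified by TMTpro 16plex LC-MS/MS with channel sums equalised. Thermal stability relative to control samples, from duplicates, is given as log2 fold change.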

ibrutinib = compound: C=CC(=O)N1CCC[C@@H](n2nc(-c3ccc(Oc4ccccc4)cc3)c3c(N)ncnc32)C1 [ibrutinib]
Outline: as §1

[1] = compound: CC(=O)c1cnc2ccc(-c3cc(Cl)c(O)c(Cl)c3)nc2c1N[C@H]1CC[C@H](CN(C)C)CC1
Outline: as §1

[2] = compound: CC(C)(O)CC(=O)NCCn1ccc2ncnc(Nc3ccc(Oc4cccc(C(F)(F)F)c4)c(Cl)c3)c21
Outline: as §1

[3] = compound: CC(C)C1=C2N=C(C=C(N2N=C1)NCC3=CC=CC=C3)NCCCCCCN
Outline: as §1

pinometostat = compound: CC(C)N(C[C@H]1O[C@@H](n2cnc3c(N)ncnc32)[C@H](O)[C@@H]1O)[C@H]1C[C@@H](CCc2nc3cc(C(C)(C)C)ccc3[nH]2)C1 [pinometostat]
Outline: as §1

[4] = compound: CC1=C(C(CC(=O)N1)C2=CC=C(C=C2)C(F)(F)F)C(=O)NC3=C(C=C4C(=C3)C=NN4)F
Outline: as §1

[5] = compound: CC1=C(C2=C(C=C1)C(=O)C3=CC=CC=C3N2CCCN)C
Outline: as §1

ralimetinib = compound: CC(C)(C)Cn1c(N)nc2ccc(-c3[nH]c(C(C)(C)C)nc3-c3ccc(F)cc3)nc21 [ralimetinib]
Outline: as §1

[6] = compound: CC(C)C[C@@H](C=O)NC(=O)[C@H](CC(C)C)NC(=O)[C@H](CC(C)C)NC(=O)OCc1ccccc1
Outline: as §1

Measured: log2 fold change

EIF3J isoform 2 (UniProt O75822)
inactive: IRAK-1-4 Inhibitor I 0.052 | ibrutinib 0.014 | [1] -0.071 | [2] -0.05 | [3] 0.036 | pinometostat -0.018 | [4] 0.046 | [5] 0.107

EXOSC10 (UniProt Q01780)
inactive: IRAK-1-4 Inhibitor I 0.165 | ibrutinib 0.033 | [1] 0.026 | ralimetinib -0.261 | [2] -0.01 | [3] 0.213 | [6] 0.247 | pinometostat 0.059 | [5] 0.076

FAM118A (UniProt Q9NWS6)
inactive: IRAK-1-4 Inhibitor I -0.009 | ibrutinib 0.045 | [1] -0.212 | ralimetinib -0.21 | [2] -0.207 | [6] -0.125 | pinometostat -0.054 | [4] -0.006 | [5] 0.014

FAM114A2 (UniProt Q9NRY5)
inactive: IRAK-1-4 Inhibitor I 0.038 | ibrutinib -0.03 | [1] 0.013 | ralimetinib -0.017 | [2] -0.135 | [3] -0.201 | [6] 0.004 | pinometostat 0.005 | [4] -0.01 | [5] -0.059

DPYSL2 (UniProt Q16555)
inactive: IRAK-1-4 Inhibitor I -0.003 | ibrutinib 0.092 | [1] 0.024 | [2] 0.092 | [3] 0.066 | pinometostat 0.009 | [4] -0.007 | [5] 0.01

DDX39A (UniProt O00148)
active: [3] -0.327
inactive: IRAK-1-4 Inhibitor I -0.034 | ibrutinib 0.099 | [1] -0.224 | ralimetinib 0.003 | [2] -0.142 | [6] 0.042 | pinometostat 0.075 | [4] 0.092 | [5] -0.28

DNAJC19 (UniProt Q96DA6)
Sequence of UniProt Q96DA6 (Q96DA6 whole entry, looked up): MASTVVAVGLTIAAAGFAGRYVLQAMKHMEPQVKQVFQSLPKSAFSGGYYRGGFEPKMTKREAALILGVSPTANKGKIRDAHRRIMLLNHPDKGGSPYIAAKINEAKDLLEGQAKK
inactive: IRAK-1-4 Inhibitor I 0.045 | ibrutinib 0.024 | [1] 0.038 | ralimetinib 0.029 | [2] -0.054 | [3] -0.153 | [6] -0.006 | pinometostat -0.013 | [4] 0.016 | [5] 0.023

FAM193B (UniProt Q96PV7)
Sequence of UniProt Q96PV7 (Q96PV7 whole entry, looked up): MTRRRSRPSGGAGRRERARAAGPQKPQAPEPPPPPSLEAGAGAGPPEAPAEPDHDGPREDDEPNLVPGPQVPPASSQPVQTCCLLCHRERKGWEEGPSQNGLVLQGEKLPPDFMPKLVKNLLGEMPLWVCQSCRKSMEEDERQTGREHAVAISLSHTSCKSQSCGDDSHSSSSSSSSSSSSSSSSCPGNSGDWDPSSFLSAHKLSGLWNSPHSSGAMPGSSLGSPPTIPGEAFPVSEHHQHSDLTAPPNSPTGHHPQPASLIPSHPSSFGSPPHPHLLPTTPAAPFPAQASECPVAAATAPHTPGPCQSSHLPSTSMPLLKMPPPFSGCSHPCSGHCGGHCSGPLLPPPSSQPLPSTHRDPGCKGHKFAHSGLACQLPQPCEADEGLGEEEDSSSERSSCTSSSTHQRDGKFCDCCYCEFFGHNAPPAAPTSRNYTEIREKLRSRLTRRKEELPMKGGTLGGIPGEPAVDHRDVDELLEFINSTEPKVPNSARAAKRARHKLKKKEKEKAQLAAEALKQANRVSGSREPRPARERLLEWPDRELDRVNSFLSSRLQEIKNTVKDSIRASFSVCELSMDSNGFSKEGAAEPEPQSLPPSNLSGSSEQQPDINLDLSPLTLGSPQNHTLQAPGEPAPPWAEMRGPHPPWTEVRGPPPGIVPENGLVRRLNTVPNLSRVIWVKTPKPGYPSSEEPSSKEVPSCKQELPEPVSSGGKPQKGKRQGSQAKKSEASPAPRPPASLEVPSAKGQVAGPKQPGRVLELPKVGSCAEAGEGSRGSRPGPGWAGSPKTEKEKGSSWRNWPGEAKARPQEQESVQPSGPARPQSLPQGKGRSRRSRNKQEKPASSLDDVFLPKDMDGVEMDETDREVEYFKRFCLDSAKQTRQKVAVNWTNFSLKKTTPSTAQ
inactive: IRAK-1-4 Inhibitor I -0.049 | ibrutinib -0.266 | [1] -0.03 | [2] -0.05 | pinometostat 0.112 | [5] -0.181

DUS3L (UniProt Q96G46)
inactive: IRAK-1-4 Inhibitor I 0 | ibrutinib 0.008 | [1] -0.031 | ralimetinib 0.042 | [2] -0.043 | [3] 0.062 | [6] -0.055 | pinometostat -0.022 | [4] -0.001 | [5] -0.005

CTSZ (UniProt Q9UBR2)
active: [3] -0.395
inactive: IRAK-1-4 Inhibitor I 0.008 | ibrutinib -0.02 | [1] 0.053 | ralimetinib -0.062 | [2] 0 | [6] 0.082 | pinometostat -0.076 | [4] 0.015 | [5] -0.036

DNAL1 (UniProt Q4LDG9)
Sequence of UniProt Q4LDG9 (Q4LDG9 whole entry, looked up): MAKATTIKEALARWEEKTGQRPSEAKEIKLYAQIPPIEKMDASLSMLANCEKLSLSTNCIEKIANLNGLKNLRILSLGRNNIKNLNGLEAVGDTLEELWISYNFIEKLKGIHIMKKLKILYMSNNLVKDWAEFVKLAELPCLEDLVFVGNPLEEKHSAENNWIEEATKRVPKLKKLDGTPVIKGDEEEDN
inactive: IRAK-1-4 Inhibitor I 0.012 | ibrutinib -0.082 | [1] 0.042 | ralimetinib 0.042 | [2] 0.183 | [6] 0.007 | pinometostat 0.093

EIF4G3 isoform 3 (UniProt O43432)
inactive: IRAK-1-4 Inhibitor I 0.012 | ibrutinib 0 | [1] -0.074 | ralimetinib -0.003 | [3] -0.079 | [6] 0.017 | pinometostat 0.079 | [4] -0.227 | [5] 0.03

DBNL isoform 3 (UniProt Q9UJU6)
inactive: IRAK-1-4 Inhibitor I -0.075 | ibrutinib -0.122 | [1] 0.006 | ralimetinib -0.015 | [2] -0.132 | [3] -0.136 | [6] -0.007 | pinometostat -0.044 | [4] -0.02 | [5] -0.066

DTYMK (UniProt P23919)
inactive: IRAK-1-4 Inhibitor I 0.076 | ibrutinib -0.003 | [1] -0.02 | ralimetinib -0.056 | [2] -0.178 | [3] -0.029 | [6] -0.013 | pinometostat 0.039 | [4] -0.01 | [5] 0.084

CUX1 isoform 2 (UniProt Q13948)
Sequence of UniProt Q13948 (Q13948 whole entry, looked up): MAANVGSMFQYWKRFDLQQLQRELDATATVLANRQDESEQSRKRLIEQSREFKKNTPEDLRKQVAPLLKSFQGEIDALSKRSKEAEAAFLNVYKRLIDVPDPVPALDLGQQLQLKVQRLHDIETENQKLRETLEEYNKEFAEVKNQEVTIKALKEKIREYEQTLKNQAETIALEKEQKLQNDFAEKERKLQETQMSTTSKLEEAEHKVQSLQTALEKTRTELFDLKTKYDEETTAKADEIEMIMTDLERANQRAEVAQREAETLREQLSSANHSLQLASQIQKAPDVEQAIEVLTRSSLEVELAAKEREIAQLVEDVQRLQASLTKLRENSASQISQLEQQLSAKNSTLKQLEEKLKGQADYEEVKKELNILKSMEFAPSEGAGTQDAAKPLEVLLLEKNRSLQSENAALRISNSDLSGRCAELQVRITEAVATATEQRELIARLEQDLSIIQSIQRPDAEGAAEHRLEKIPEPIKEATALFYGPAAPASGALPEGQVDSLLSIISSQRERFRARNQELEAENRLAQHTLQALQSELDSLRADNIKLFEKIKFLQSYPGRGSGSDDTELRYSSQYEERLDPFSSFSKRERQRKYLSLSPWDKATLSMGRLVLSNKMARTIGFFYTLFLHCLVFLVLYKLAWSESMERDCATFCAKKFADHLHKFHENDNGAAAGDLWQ
inactive: IRAK-1-4 Inhibitor I 0.042 | ibrutinib 0.017 | [1] -0.032 | ralimetinib 0.036 | [2] -0.101 | [3] 0.045 | [6] 0.042 | pinometostat 0.055 | [4] 0.013 | [5] 0.049

EIF4E2 (UniProt O60573)
inactive: IRAK-1-4 Inhibitor I 0.064 | ibrutinib -0.007 | [1] -0.272 | ralimetinib 0.012 | [2] -0.036 | [3] -0.109 | [6] 0.118 | pinometostat 0.043 | [4] 0.056 | [5] 0.116

EFCAB14 (UniProt O75071)
inactive: IRAK-1-4 Inhibitor I -0.016 | ibrutinib 0.043 | [1] -0.196 | ralimetinib 0.135 | [2] -0.009 | [3] -0.127 | [6] -0.063 | pinometostat -0.061 | [4] -0.035 | [5] 0.006

DNAAF2 (UniProt Q9NVR5)
inactive: IRAK-1-4 Inhibitor I -0.02 | ibrutinib -0.023 | [1] 0.014 | ralimetinib 0.022 | [2] 0.013 | [3] -0.025 | [6] -0.054 | pinometostat -0.023 | [4] 0 | [5] -0.013

DAXX (UniProt Q9UER7)
Sequence of UniProt Q9UER7 (Q9UER7 whole entry, looked up): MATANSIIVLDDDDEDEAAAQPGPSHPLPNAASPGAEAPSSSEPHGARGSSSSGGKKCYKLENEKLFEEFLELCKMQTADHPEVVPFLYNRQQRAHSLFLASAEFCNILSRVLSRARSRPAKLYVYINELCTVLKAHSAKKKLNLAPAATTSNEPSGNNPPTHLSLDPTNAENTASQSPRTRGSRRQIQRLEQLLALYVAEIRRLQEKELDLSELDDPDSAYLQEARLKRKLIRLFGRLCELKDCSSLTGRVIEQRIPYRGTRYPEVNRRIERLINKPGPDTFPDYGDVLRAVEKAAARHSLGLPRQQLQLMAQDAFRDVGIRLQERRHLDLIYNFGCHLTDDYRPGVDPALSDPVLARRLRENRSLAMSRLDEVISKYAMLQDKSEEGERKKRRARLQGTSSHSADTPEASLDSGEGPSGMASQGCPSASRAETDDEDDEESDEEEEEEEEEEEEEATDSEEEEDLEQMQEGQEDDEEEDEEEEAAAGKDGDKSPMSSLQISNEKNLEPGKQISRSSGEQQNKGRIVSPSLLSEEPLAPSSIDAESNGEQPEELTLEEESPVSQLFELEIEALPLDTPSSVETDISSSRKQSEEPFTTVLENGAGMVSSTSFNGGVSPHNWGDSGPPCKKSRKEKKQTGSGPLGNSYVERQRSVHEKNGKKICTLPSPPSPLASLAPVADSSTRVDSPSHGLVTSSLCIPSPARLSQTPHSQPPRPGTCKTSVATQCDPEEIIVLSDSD
inactive: IRAK-1-4 Inhibitor I 0.13 | ibrutinib 0.091 | [1] 0.008 | ralimetinib 0.218 | [3] 0.243 | [6] 0.088 | pinometostat -0.049 | [4] 0.078 | [5] 0.078

DHRS3 (UniProt O75911)
Sequence of UniProt O75911 (O75911 whole entry, looked up): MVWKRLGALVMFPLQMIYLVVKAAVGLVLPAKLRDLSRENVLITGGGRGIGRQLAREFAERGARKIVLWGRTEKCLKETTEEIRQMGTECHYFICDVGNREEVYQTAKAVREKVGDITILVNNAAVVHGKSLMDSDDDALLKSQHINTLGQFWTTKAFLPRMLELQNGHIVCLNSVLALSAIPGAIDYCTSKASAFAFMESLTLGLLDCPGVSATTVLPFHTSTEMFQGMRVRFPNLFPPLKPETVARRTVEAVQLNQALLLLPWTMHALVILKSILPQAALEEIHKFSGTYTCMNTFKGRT
inactive: IRAK-1-4 Inhibitor I 0 | ibrutinib 0.027 | [1] -0.083 | ralimetinib 0.001 | [2] 0.143 | [3] 0.018 | [6] -0.017 | pinometostat -0.056 | [4] -0.055 | [5] 0.03

FAM207A (UniProt Q9NSI2)
inactive: IRAK-1-4 Inhibitor I -0.043 | ibrutinib -0.082 | [1] 0.057 | ralimetinib 0.123 | [2] -0.033 | [3] -0.066 | [6] 0.088 | pinometostat 0.024 | [4] 0.005 | [5] 0.038

DHX40 (UniProt Q8IX18)
inactive: IRAK-1-4 Inhibitor I 0.047 | ibrutinib -0.04 | [1] -0.069 | ralimetinib -0.036 | [2] -0.07 | [3] -0.075 | [6] -0.038 | pinometostat 0.047 | [4] 0.061 | [5] 0.096

DYNC1LI2 (UniProt O43237)
Sequence of UniProt O43237 (O43237 whole entry, looked up): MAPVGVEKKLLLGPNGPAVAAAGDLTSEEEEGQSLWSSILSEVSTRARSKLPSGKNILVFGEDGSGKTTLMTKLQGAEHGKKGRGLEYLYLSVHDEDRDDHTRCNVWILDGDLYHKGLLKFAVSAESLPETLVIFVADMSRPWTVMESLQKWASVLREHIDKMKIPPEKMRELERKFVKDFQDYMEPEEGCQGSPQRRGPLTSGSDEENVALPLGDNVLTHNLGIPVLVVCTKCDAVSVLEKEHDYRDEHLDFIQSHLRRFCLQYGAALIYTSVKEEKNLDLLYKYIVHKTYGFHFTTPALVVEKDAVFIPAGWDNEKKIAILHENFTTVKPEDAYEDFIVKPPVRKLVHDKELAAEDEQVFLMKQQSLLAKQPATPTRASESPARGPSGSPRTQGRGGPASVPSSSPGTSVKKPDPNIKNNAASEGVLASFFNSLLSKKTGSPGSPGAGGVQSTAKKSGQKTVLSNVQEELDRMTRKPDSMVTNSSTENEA
inactive: IRAK-1-4 Inhibitor I 0.089 | ibrutinib 0.083 | [1] 0.099 | ralimetinib 0.124 | [2] 0.03 | [3] -0.067 | [6] 0.07 | pinometostat 0.146 | [4] 0.007 | [5] 0.094

EPHX2 (UniProt P34913)
inactive: IRAK-1-4 Inhibitor I 0.044 | ibrutinib 0.096 | [1] -0.024 | ralimetinib -0.026 | [2] -0.018 | [6] 0.012 | pinometostat 0.144 | [4] 0.073 | [5] -0.006
active: [3] 0.285

EIF2AK3 (UniProt Q9NZJ5)
inactive: IRAK-1-4 Inhibitor I -0.136 | ibrutinib 0.13 | [1] -0.369 | [2] -0.322 | [3] 0.011 | pinometostat -0.048 | [4] -0.106 | [5] 0.032

EXOC8 (UniProt Q8IYI6)
Sequence of UniProt Q8IYI6 (Q8IYI6 whole entry, looked up): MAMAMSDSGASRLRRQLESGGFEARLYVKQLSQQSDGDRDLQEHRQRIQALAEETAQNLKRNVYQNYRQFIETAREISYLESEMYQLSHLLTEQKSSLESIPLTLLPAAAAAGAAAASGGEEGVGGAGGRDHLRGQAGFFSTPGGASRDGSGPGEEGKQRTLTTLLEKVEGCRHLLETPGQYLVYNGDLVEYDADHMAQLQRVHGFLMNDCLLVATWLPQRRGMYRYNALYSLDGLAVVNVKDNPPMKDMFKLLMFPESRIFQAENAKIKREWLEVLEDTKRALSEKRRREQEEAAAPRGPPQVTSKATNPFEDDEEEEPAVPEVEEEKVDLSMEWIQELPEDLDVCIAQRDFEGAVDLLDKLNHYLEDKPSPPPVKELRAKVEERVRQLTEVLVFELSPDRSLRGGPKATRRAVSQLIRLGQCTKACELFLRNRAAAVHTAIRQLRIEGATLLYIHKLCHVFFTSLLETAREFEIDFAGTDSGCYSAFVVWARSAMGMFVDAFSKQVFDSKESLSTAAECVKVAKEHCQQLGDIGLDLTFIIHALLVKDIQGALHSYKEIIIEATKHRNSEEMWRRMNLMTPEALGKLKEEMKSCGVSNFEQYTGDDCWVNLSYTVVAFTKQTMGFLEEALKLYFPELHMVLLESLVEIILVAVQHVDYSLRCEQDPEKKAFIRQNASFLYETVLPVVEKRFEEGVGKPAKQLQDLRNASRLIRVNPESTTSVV
inactive: IRAK-1-4 Inhibitor I -0.094 | ibrutinib -0.001 | [1] 0.014 | ralimetinib 0.049 | [2] -0.128 | [6] -0.032 | pinometostat 0.051 | [4] 0.026 | [5] -0.002
active: [3] -0.317

FAM241A (UniProt Q8N8J7)
inactive: IRAK-1-4 Inhibitor I 0.011 | ibrutinib -0.094 | [1] 0.063 | ralimetinib -0.019 | [3] -0.008 | [6] 0.004 | pinometostat -0.029 | [4] 0.059 | [5] -0.008

ELMO1 (UniProt Q92556)
Sequence of UniProt Q92556 (Q92556 whole entry, looked up): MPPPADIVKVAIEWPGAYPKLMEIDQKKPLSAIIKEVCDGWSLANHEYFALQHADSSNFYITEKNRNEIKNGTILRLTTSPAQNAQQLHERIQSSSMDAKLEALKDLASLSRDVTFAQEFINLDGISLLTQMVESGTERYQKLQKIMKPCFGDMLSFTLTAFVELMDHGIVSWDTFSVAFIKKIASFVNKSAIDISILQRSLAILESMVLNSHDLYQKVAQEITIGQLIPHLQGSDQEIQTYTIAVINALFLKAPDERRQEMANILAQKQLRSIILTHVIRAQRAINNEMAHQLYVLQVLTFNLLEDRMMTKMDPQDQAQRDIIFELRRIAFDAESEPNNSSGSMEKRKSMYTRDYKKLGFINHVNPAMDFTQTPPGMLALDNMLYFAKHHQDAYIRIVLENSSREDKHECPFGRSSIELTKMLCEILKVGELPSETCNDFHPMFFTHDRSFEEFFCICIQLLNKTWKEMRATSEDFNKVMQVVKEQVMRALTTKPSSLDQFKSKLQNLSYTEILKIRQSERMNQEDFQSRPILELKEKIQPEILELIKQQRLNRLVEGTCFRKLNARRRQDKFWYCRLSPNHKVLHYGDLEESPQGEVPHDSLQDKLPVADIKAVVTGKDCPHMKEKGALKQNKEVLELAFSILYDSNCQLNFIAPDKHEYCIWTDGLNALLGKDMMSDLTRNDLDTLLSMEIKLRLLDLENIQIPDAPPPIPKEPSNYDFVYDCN
active: [6] 0.761
inactive: IRAK-1-4 Inhibitor I -0.022 | ibrutinib -0.176 | ralimetinib 0.069 | [2] -0.091 | [3] -0.094 | pinometostat -0.161 | [4] 0.037
